# N-glyco inh: blocks N-linked glycosylation in D54 reporter cells; 360,000 tested, 0.23% active; D54 ERlucT glycosylation luciferase reporter, 24 h; percent of 100 nM tunicamycin response; reporter increase, % at 12.5 µM;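 active means mean luciferase reporter signal, scaled so untreated is 0 and the glycosylation-blocking control 100, at or above a set limit in every replicate; inconclusive means mean reaches the limit but not every replicate does; inactive means mean below the limit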;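 further: luciferase carries N-glycosylation sites so blocking glycosylation raises the light; 0% = median of neutral control wells and 100% = median of 100 nM tunicamycin wells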
# Shn3 inh set2: inhibitors of Schnurri-3 3'UTR reporter in osteoblasts. Clone20 osteoblast Shn3 3'UTR firefly luciferase, 24 h. inhibition, % at 12.5 µM. 360,000 tested, 0.52% active. AID 588674;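 active means mean inhibition of at least 75% with every replicate also reaching 75%; inconclusive means mean inhibition at least 75% but some replicate below; inactive means mean inhibition below 75%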;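 further: 0% = median of neutral control wells and 100% = pilot-screen positive control compound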
# NSD2 inh: inhibitors of human histone methyltransferase NSD2 | 310,000 tested, 0.54% active | O96028 | NSD2 peptide methylation, AlphaScreen, 120 min | inhibition, % at 12.5 µM; in the data active means inhibition above about 50%
# PAX8 reporter: inhibitors of PAX8 transcriptional activity in RMG-I cells; RMG-I TPO-luciferase reporter, SteadyGlo, 24 h; inhibition, % at 12.6 µM; 360,000 tested, 1.2% active; AID 652154;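 active means mean replicate inhibition at least 60% with every replicate also reaching 60%; inconclusive means only one of the two criteria is met; inactive means mean below 60% and not all replicates reaching 60%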;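 further: luciferase light reporting Pax8 driven TPO promoter activity; plate controls were median of neutral control wells for no effect and mitoxantrone controls for full effect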
# Env fusion inh: blocks HIV Env-driven cell-cell fusion | HeLa-JRFL Env/CEM21 cell fusion, luciferase | inhibition, % at 12.3 µM | 360,000 tested, 1.1% active | AID 651610;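 active means mean replicate inhibition score of at least 50 and every replicate individually at or above 50; inconclusive means only one of the two criteria met; inactive means mean below 50 and not all replicates reaching 50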;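 further: 0% = plate neutral controls and 100% = maraviroc near 300 nM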
# LMP1 NFkB inh: inhibitors of Epstein-Barr LMP1-induced NF-kappaB reporter. 350,000 tested, 0.69% active. inhibition, % at 12.5 µM. LMP1-induced NF-kappaB luciferase reporter cells, luminescence; in the data active means inhibition above about 41%; inconclusive means no clear call, values can overlap the other calls;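 further: 0% = neutral control wells and 100% = reference inhibitor control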
# An asterisk follows results filed as active; i = inactive; ? = inconclusive; . = no result given; [ ] = remark or other dose. In the library only some 2.8% were active in any assay of this set; here they are far more common.
SMILES,N-glyco inh,Shn3 inh set2,NSD2 inh,PAX8 reporter,Env fusion inh,LMP1 NFkB inh
Nc1ccc(C(=O)NN2C(=O)[C@H](Cl)C2c2ccc(Cl)cc2)cc1 (stereo partly drawn),6,99*,1,-5,45,-9
N=C1S/C(=C\c2ccccc2)C(=O)N1c1ccc(F)cc1,1,-25,-3,3,16,67*
Cc1ccccc1C(=O)O/N=C/c1c(N2CCOCC2)n(C)c2ccccc12,0,8,1,.,60*,6
CC(=O)N1[C@H](C(=O)NCC2CC2)[C@@H](CO)[C@@H]2Cn3c(ccc(-c4cccc(F)c4)c3=O)[C@@H]21,.,.,.,-1,.,.
O=C(C=C(O)c1ccc(Cl)cc1)C(=O)NNC(=O)C(O)(c1ccccc1)c1ccccc1,-10,98*,1,12,-15,-1
Cc1ccc(S(=O)(=O)Nc2ccc3c(c2)C(=O)N([C@@H](C)CO)C[C@H](C)[C@@H](CN(C)S(=O)(=O)c2cn(C)cn2)O3)cc1,.,.,.,-44,-24[16.7 µM],.
Cc1ccc(C)c(S(=O)(=O)N2CCN(C(=O)C3CCN(c4ncnc5sc(C)c(C)c45)CC3)CC2)c1,3,89*,-1,-5,.,29
COc1ccc(C(=O)NN(C)c2nc(C(F)(F)F)nc3ccccc23)cc1,-6,34,-14,94*,-70,9
CCCC#Cc1ccc2c(c1)O[C@@H](CN(C)C(=O)C1CCCCC1)[C@@H](C)CN([C@H](C)CO)S2(=O)=O,.,.,.,.,22[16.7 µM],.
COc1ccc(/C=C2\Cc3ccccc3C2=O)cc1OC,6,-16,1,-7,-2,2
Cc1cc(=O)[nH]c(SCC(=O)c2ccc3c(c2)NC(=O)CO3)n1,2,-68,0,-7,-20,-8
CN1C(=O)c2cc(NC(=O)c3cscn3)ccc2OC[C@H]2O[C@H](CC(=O)N3CCCCC3)CC[C@H]21,.,.,.,0,8[16.7 µM],.
CC1(C)CC(=O)C2=C(C1)N1C(=C(C#N)C2c2ccc(Cl)cc2)N=C(N)c2ccccc21 (stereo not drawn),3,21,.,67*,15,-63
COc1ccc(NC(=O)N(C)C[C@@H]2OCCCC[C@H](C)Oc3ccc(NC(=O)CCC(F)(F)F)cc3C(=O)N([C@@H](C)CO)C[C@@H]2C)cc1,.,.,.,8,-14[16.7 µM],.
O=C(CSCCO)Nc1cccc2ccccc12,2,3,0,.,-28,-7
Clc1cccc(-c2nc(-c3ccccn3)no2)c1,-21,52,-2,35,-4,51*
CO[C@@H]1CN(C)C(=O)c2cc(NC(C)=O)ccc2OC[C@H](C)N(C(=O)Cc2ccccn2)C[C@H]1C,.,.,.,-6,.,.
O=C(/C=C/c1ccco1)Nc1nnc(-c2ccco2)s1,35*,-54,2,13,-82,-13
Nc1ccc(-n2cnc3cc([N+](=O)[O-])ccc32)cc1,-1,-35,-1,.,.,-8
COc1ccc(S(=O)(=O)Nc2ccc3c(c2)C(=O)N([C@@H](C)CO)C[C@@H](C)[C@H](CN(C)Cc2ccc(Cl)c(Cl)c2)OCCCC[C@@H](C)O3)cc1,.,.,.,73*,14[16.7 µM],.
CCc1ccc(CN2CCN(C(=O)c3cccc(OC)c3OC)CC2)cc1,-3,25,0,35,89*,36
C[C@@H]1CN([C@@H](C)CO)C(=O)c2cc(NC(=O)C3CCCCC3)ccc2O[C@@H](C)CCCCO[C@@H]1CN(C)C(=O)Nc1ccc2c(c1)OCO2,.,.,.,.,1[16.7 µM],.
COCCN1Cc2cccc(C(=O)N3CCN(c4cc(C)ccc4C)CC3)c2C1=O,1,18,.,4,-15,78*
CCOC(=O)c1cnc(-n2nc(C)cc2C)nc1NNc1nc(C)cc(C)n1,3,-22,-2,-1,4,-1
CSc1nnc(NC(=O)c2nc(S(=O)(=O)Cc3cccc(C)c3)ncc2Cl)s1,-4,96*,-1,31,89*,?
SMILES,N-glyco inh,Shn3 inh set2,NSD2 inh,PAX8 reporter,Env fusion inh,LMP1 NFkB inh
COc1ccc(S(=O)(=O)N2CCN(C(=O)c3sccc3-c3ccccc3)CC2)cc1,-2,35,2,24,32,-3
O=C(Nc1ccc(Cl)c(C(F)(F)F)c1)[C@@H]1CC=C[C@@H]2CCN(Cc3ccccc3)C(=O)[C@@H]21,3,7,.,15,64*,0
COc1ccc(N(C(=O)/C=C/C(=O)Nc2cc(C)on2)C(C(=O)NC2CCCC2)c2ccccc2C)cc1 (stereo not drawn),-7,-21,4,71*,25,18
O=C(Cn1c(=O)c2cccn2c2cccnc21)N1CCN(c2ccccc2F)CC1,0,-5,2,10,0,71*
C[C@H]1CN([C@@H](C)CO)C(=O)c2cccc(NC(=O)Nc3ccc(C(F)(F)F)cc3)c2O[C@@H]1CN(C)Cc1ccc(C(F)(F)F)cc1,.,.,.,-22,?,.
Cc1ccc2nc(-c3ccc(SCC(=O)Nc4nc(C)cs4)nc3)[nH]c2c1,-4,-23,1,-42,i,-54
CSc1ncc(Cl)c(C(=O)Nc2ccc(NC(C)=O)cc2)n1,1,-77,4,2,1,-4
CCN1/C(=C\c2ccc3cc(C)ccc3[n+]2CC)Sc2cc(C)c(C)cc21,14,89*,54*,91*,23,29
C[C@H]1CCCCO[C@H](CN(C)S(C)(=O)=O)[C@@H](C)CN([C@@H](C)CO)C(=O)c2cc(N(C)C)ccc2O1,.,.,.,-15,-4[16.7 µM],.
Cc1ccc(C(=O)Nc2nc(-c3ccccn3)cs2)cc1S(=O)(=O)N1CCOCC1,-8,90*,-3,82*,54,34
Cc1ccc(S(=O)(=O)Nc2ccc3c(c2)C(=O)N([C@@H](C)CO)C[C@H](C)[C@H](CN(C)C(=O)C2CCCCC2)OCCCC[C@@H](C)O3)cc1,.,.,.,7,-12[16.7 µM],.
COc1cc(N2C(=O)C=CC2=O)ccc1N1C(=O)C=CC1=O,-10,98*,-1,115*,-239,49*
CN1C(=O)c2cccc3c(S(=O)(=O)Nc4ccccn4)ccc1c23,41*,-42,-1,.,.,-17
C[C@@H]1CN([C@@H](C)CO)C(=O)c2cc(NC(=O)Nc3ccc(F)cc3)ccc2O[C@@H](C)CCCCO[C@@H]1CN(C)Cc1ccncc1,.,.,.,-11,-5[16.7 µM],.
COc1ccc(-n2nc3c(N4CCC(C(=O)NCc5cccc(C)c5)CC4)nnc(C)c3c2C)cc1,-15,-23,-3,102*,12,-4
CCC(=O)N(C)C[C@H]1Oc2cc(C#CCC3CCCC3)ccc2S(=O)(=O)N([C@@H](C)CO)C[C@@H]1C,.,.,.,17,-19[16.7 µM],.
Cc1noc(C)c1NC(=O)N[C@@H]1C=C[C@H](CC(=O)Nc2ccccc2)O[C@H]1CO,.,.,.,.,-2[16.7 µM],.
CC(C)(C)c1ccc(OCc2ccc(C(=O)Nc3cccnc3)o2)cc1,29*,0,.,-32,-7,-43
COc1ccc(NC(=O)Nc2ccc3c(c2)C(=O)N([C@@H](C)CO)C[C@@H](C)[C@@H](CN(C)Cc2ccc(C(F)(F)F)cc2)OCCCC[C@@H](C)O3)cc1,.,.,.,84*,28[16.7 µM],.
CC(C)(C)OC(=O)N[C@@H](Cc1c[nH]c2ccccc12)c1nnc(SCC(N)=O)o1,1,-25,-1,-4,-69,-1
COc1ccc(CNC(=O)CCCSc2ccccc2)cc1,-1,15,3,-116,-13,-1
Cn1nnc2cc(C(=O)NC3CCCCC3)ccc21,1,-20,-1,.,.,59*

# Screening results as filed in PubChem BioAssay.
